The panel holds about 83,000 compounds, 20% with a hit somewhere; the sample as a whole holds those more often.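 Single-dose data. Exposure time 48 hours. Values below 10 considered active.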 Activity calls are given as the source filed them.
Assays:
Experiment in all cases: NCI-60 one-dose screen, 48 h (100 = growth as untreated, 0 = no growth, -100 = all killed)
Details in all cases: 10 µM unless noted
[1] = tested on: HCT-15 colon
[2] = tested on: HT29 colon
[3] = tested on: SNB-75 CNS
[4] = tested on: SNB-19 CNS
[5] = tested on: U251 CNS
[6] = tested on: PC-3 prostate
[7] = tested on: SK-MEL-5 melanoma
[8] = tested on: UACC-62 melanoma
[9] = tested on: LOX IMVI melanoma
[10] = tested on: SK-MEL-28 melanoma
[11] = tested on: SK-MEL-2 melanoma
[12] = tested on: EKVX NSCLC
[13] = tested on: SN12C renal
[14] = tested on: UO-31 renal
[15] = tested on: TK-10 renal
[16] = tested on: ACHN renal
[17] = tested on: CAKI-1 renal
[18] = tested on: A498 renal
[19] = tested on: CCRF-CEM leukemia
[20] = tested on: MOLT-4 leukemia

Measured: growth

CC1CCN(CCCCCOc2ccc3oc4ccc(Cl)cc4c(=O)c3c2)CC1
inactive: [3] 93.5% | [4] 79.6% | [5] 49.5% | [6] 55.1% | [7] 11.6% | [10] 64.7% | [11] 88.1% | [12] 75.1% | [13] 70.9% | [14] 63.1% | [15] 75.7% | [16] 93.8% | [17] 80.3% | [18] 78.7% | [19] 40.4%
active: [1] -21.5% | [2] 1.54% | [8] -43.5% | [9] 7.78%

O=P(O)(O)C(O)(Cc1cccnc1)P(=O)(O)O
inactive: [1] 90.3% | [2] 106% | [3] 88% | [4] 107% | [5] 81.6% | [6] 95.9% | [7] 103% | [8] 99.2% | [9] 86.1% | [10] 103% | [11] 111% | [12] 103% | [13] 94% | [14] 84.6% | [15] 144% | [16] 100% | [17] 94.2% | [18] 119% | [19] 79.1%

CCN(CC)c1ccc(/C=C2/NC(=O)NC2=O)cc1
active: [7] -7.83% | [11] 8.13% | [12] 1.53%
inactive: [1] 36.6% | [2] 16.5% | [3] 59.1% | [4] 61.1% | [5] 44.7% | [6] 65.8% | [8] 11.7% | [9] 46.4% | [10] 66.6% | [13] 55.9% | [14] 53.5% | [15] 49.5% | [16] 71.4% | [17] 39% | [18] 23.8%

CCOC(=O)c1cnc(SCC)nc1SC#N
active: [17] -65.3%
inactive: [1] 63.3% | [2] 81.5% | [3] 93.1% | [4] 110% | [5] 89.2% | [6] 91.7% | [7] 126% | [8] 94.3% | [9] 83% | [10] 108% | [11] 96.1% | [12] 99.8% | [13] 95.7% | [14] 95.2% | [15] 84.3% | [16] 71.3% | [18] 106%

O=C(CCl)Nc1cc(O)c2c(c1)C(=O)c1cccc(O)c1C2=O
active: [1] -82.2% | [2] -88% | [3] 7.38% | [4] -36.5% | [5] -96.2% | [6] -63.6% | [7] -95% | [8] -67.3% | [9] -68.2% | [10] 2.89% | [11] -49.4% | [12] 5% | [13] -43.1% | [14] -87% | [15] -87.3% | [16] -91.2% | [17] -94% | [18] -0.734% | [19] -45%

CC(=O)O[C@@H]1CC2C(C)(C)CCCC2(C)C2=C1C(=O)C(C(C)C)=CC2=O (stereo not given in full)
inactive: [4] 20.9% | [6] 12% | [9] 10.6% | [12] 10.8% | [15] 18.6% | [19] 14%
active: [1] -8% | [2] 0.85% | [3] -11.8% | [5] 3.62% | [7] -93.3% | [8] -64.4% | [10] -16.8% | [11] -47.9% | [13] 7.47% | [14] -94.1% | [16] -70.2% | [17] -3.95% | [18] -63.3%

O=C1NN(C(=O)c2ccccc2)C(c2ccc(Cl)c(Cl)c2)=C/C1=C\c1ccccc1[N+](=O)[O-]
active: [1] -28.1% [6.75 µM] | [2] 4.99% [6.75 µM] | [6] 9.01% [6.75 µM] | [7] -65.4% [6.75 µM] | [8] -69% [6.75 µM] | [9] -45.5% [6.75 µM] | [14] -3.12% [6.75 µM] | [18] -10.9% [6.75 µM]
inactive: [3] 25.1% [6.75 µM] | [4] 24.3% [6.75 µM] | [5] 14.7% [6.75 µM] | [10] 27.8% [6.75 µM] | [11] 10.9% [6.75 µM] | [12] 32% [6.75 µM] | [13] 30.7% [6.75 µM] | [15] 42.1% [6.75 µM] | [16] 24% [6.75 µM] | [17] 24.1% [6.75 µM] | [19] 17.4% [6.75 µM]

COc1cc(C2CC(c3ccccc3)=NN2C=O)ccc1Oc1nc2c(c(=O)n(C)c(=O)n2C)n1C (stereo not given)
inactive: [1] 87.9% | [2] 69.9% | [3] 92% | [4] 61.9% | [5] 86.5% | [6] 72.8% | [7] 59.2% | [8] 86.2% | [9] 55% | [10] 95.1% | [11] 101% | [12] 74.1% | [13] 49% | [14] 62.4% | [15] 110% | [16] 86.9% | [17] 79.4% | [18] 81.3% | [19] 77.9%

CCN(CC)CCCC(C)Nc1c(-c2ccccc2)cnc2cc(Cl)ccc12 (stereo not given)
inactive: [1] 29.5% | [3] 132% | [4] 101% | [5] 58.1% | [6] 64.5% | [7] 55.3% | [8] 97.2% | [9] 19.2% | [10] 15.3% | [11] 35.1% | [12] 83.4% | [13] 74.1% | [14] 50.3% | [15] 59.8% | [16] 93% | [17] 85.8% | [18] 60% | [19] 62.1%
active: [2] -33.5%

Cc1csc(N/N=C/c2ccncc2)n1
inactive: [1] 103% | [2] 87.4% | [3] 105% | [4] 100% | [5] 83.5% | [6] 111% | [7] 100% | [8] 93.2% | [9] 100% | [10] 110% | [11] 97.7% | [12] 90.1% | [13] 97.8% | [14] 95% | [15] 91% | [16] 103% | [17] 99.5%

O=C1N(Cc2ccccc2Cl)c2ccccc2C12NN=C(c1ccccc1)S2 (stereo not given)
inactive: [1] 35.3% | [2] 107% | [3] 71.8% | [4] 53% | [5] 36.1% | [6] 45.1% | [7] 53.3% | [8] 58.6% | [9] 42.3% | [10] 78.6% | [11] 91.3% | [12] 58.1% | [13] 64.1% | [14] 54.2% | [15] 105% | [16] 59.4% | [17] 47.4% | [18] 52.8% | [19] 57.3% | [20] 53.6%

CCN(CC)CCCC(C)Nc1ccnc2ccc(Oc3ccccc3)cc12 (stereo not given)
active: [7] -89% | [10] -6.8%
inactive: [1] 49.6% | [2] 38.6% | [3] 73.2% | [4] 89.4% | [5] 63.5% | [6] 84.9% | [8] 31.7% | [9] 36.4% | [11] 112% | [12] 85.5% | [13] 79.1% | [14] 68.5% | [15] 93.5% | [16] 67.1% | [17] 79% | [18] 48.4% | [19] 72.5%

CCCCCCCCCCCC1=NC(C)(C)CN1C(C)C
inactive: [1] 11.8% | [3] 52% | [4] 86.7% | [5] 37% | [6] 34.6% | [9] 34.6% | [11] 60.9% | [12] 57.5% | [13] 61% | [14] 38% | [15] 81.6% | [16] 61.6% | [17] 46.6% | [18] 76.7% | [19] 29.3%
active: [2] 0.372% | [7] -24.7% | [8] -51.3% | [10] -54.7%

CC(C)(C)[Si](C)(C)OC1[C@@H](O[Si](C)(C)C(C)(C)C)[C@@H](CNC(=O)NC(=O)NC(=O)CI)O[C@H]1n1cnc2c(NC(=O)Nc3ccccc3)ncnc21 (stereo not given in full)
active: [2] -39.8% | [9] -80.7% | [14] -89.2% | [16] -22.7% | [19] -38.5%
inactive: [1] 83.1% | [3] 68.1% | [4] 103% | [5] 32.5% | [6] 14.7% | [7] 102% | [8] 75.4% | [10] 125% | [11] 92.8% | [12] 56.5% | [13] 84.1% | [15] 46.6% | [17] 47.8% | [18] 73.8%

O=C1OCC2=C1C(c1ccccc1)c1cc3c(cc1N2CCO)CCC3 (stereo not given)
inactive: [1] 14.1% | [3] 64.4% | [5] 12% | [6] 15.7% | [8] 31.7% | [9] 28.5% | [10] 42.7% | [11] 17.1% | [12] 22.7% | [13] 23.2% | [14] 38.1% | [15] 54.5% | [16] 29.7% | [17] 26.7%
active: [2] 6.75% | [4] -12.2% | [7] -29.2% | [18] -21.5%

O=[N+]([O-])c1ccc(N/N=C/c2ccccc2O)nc1
inactive: [1] 29.9% | [2] 47% | [3] 52.9% | [4] 56.2% | [5] 28.5% | [6] 45.8% | [7] 20% | [8] 42.7% | [9] 26.4% | [10] 62% | [11] 35% | [12] 29.7% | [13] 37.7% | [14] 25.5% | [15] 26.2% | [16] 27.3% | [18] 97.8% | [19] 17.1%
active: [17] 4.68%

From PubChem BioAssay (NCI)
